HT1080NT lethal = kills 2HG-producing HT-1080-NT fibrosarcoma cells | actives 1.6% (n = 360,000) | Potency, µM (doses to about 46.1 µM), usual class: cytotoxic | HT-1080-NT fibrosarcoma viability, CellTiter-Glo ATP luminescence, 48 h;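 also: NT is the 2HG producing partner of a matched IDH1 knockdown line; nearly all actives have a fitted effect of over 55% in size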
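Viability of the 2HG-overproducing fibrosarcoma line after 48 hours of compound exposure at 37 degrees C was determined by luminescence with CellTiter-Glo, and concentration-effect curves were then fitted and categorized.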
HT1080 IDH1KD tx = kills HT-1080 cells with IDH1 knockdown; Potency, µM (series often up to 46.1 µM), most hits filed as cytotoxic; HT-1080 IDH1 knockdown viability, ATP luminescence, 48 h; actives 2% (n = 360,000)
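Luminescent ATP read-out (CellTiter-Glo, 10 min at room temperature) after 48 h compound exposure at 37 °C gave viability of IDH1-knockdown HT-1080 cells. Activity was normalised to DMSO and cell-free wells, then fitted as concentration-response curves.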
TDP1 cell CPT = DT40-hTDP1 cell growth loss with CPT | actives 12% (n = 420,000) | Potency, µM (highest dose often 46.2 µM), most hits filed as inhibitors | chicken DT40 Tdp1-/-;hTDP1 cells + 20 nM CPT, ATP luminescence, 48 h | AID 686979; also: nearly all actives have a fitted effect of over 55% in size
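Chicken DT40 Tdp1-/- cells complemented with human TDP1, 400 cells/well, exposed to compounds plus 20 nM camptothecin for at least 48 h at 37 C; viability read as ATP content by CellTiter-Glo luminescence.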
DT40 TDP1 no CPT = qHTS for Inhibitors of human tyrosyl-DNA phosphodiesterase 1 (TDP1): qHTS in cells in absence of CPT; DT40 Tdp1-/- hTDP1 cells, no CPT, ATP luminescence, 48 h; Potency, µM (doses to about 46.2 µM), most hits filed as inhibitors; actives 15% (n = 420,000); AID 686978, 2013; also: nearly all actives have a fitted effect of over 55% in size
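Chicken DT40 Tdp1-/- cells complemented with human TDP1, screened without camptothecin (DMSO vehicle only), 400 cells/well. Compounds pin-transferred, cells incubated at 37 °C for at least 48 hr. Growth read as ATP-dependent luminescence (CellTiter-Glo, 30 min at RT).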
IL-1B inflam inh = inhibitors of inflammasome signaling (IL-1 beta secretion) | activity change, % at 57.5 µM | actives 4.7% (n = 360,000) | AID 743279 | THP-1 LPS/ATP IL-1B secretion, AlphaLISA, 16 h; stronger effect = lower value; in the data active = activity change below about -50%; inconclusive = mostly about -30% to -49%
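Secreted IL-1B measured by AlphaLISA bead assay after 16 h compound exposure of THP-1 cells; compounds (final up to 57.5 uM) added 1 h before LPS (250 ng/mL) and ATP (1.25 mM) stimulation; lower signal means less secretion.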
A number is an active result; . = inactive; ? = inconclusive; / = no result shown. Rows were chosen to be rich in hits. Some 19% of all compounds tested hit in one or more screens of this group. Unless noted, calls follow the shape of the dose curve; as a rule, active = well fitted curve in the direction sought with a large enough effect; inconclusive = small, poorly fitted or top-dose-only effect, or another doubt; inactive = no such curve, though single readings can be large; an effect the other way counts as inactive or inconclusive.

SMILES	HT1080NT lethal	HT1080 IDH1KD tx	TDP1 cell CPT	DT40 TDP1 no CPT	IL-1B inflam inh
COCOc1ccc(/C=C/C(=O)c2c(O)cc(OCOC)cc2OCOC)cc1	.	.	?	?	?
NNC(=O)c1sc(-c2ccccc2)cc1N	.	.	?	?	-54
OC(c1ccc(Cl)c(F)c1)c1ncc(-c2cccc3ccccc23)[nH]1 (configuration not stated)	?	?	?	?	-60
O=Cc1cc(N=Nc2ccccc2Cl)ccc1O	?	?	20.6µM	4.11µM	.
CCN(CC)S(=O)(=O)c1ccc(C)c(NC(=S)N2CCN(Cc3ccc4c(c3)OCO4)CC2)c1	?	21µM	21µM	21µM	.
CC(C)n1cnnc1SCC(=O)Nc1ccc(Br)cc1F	.	.	.	.	.
Cc1cc(=O)[nH]c(N/N=C/c2ccc(OC(=O)c3ccco3)cc2)n1	.	.	.	.	.
CCOC(=O)C(C)C(C)=O (configuration not stated)	?	58µM	6.51µM	6.51µM	?
CCn1c2ccccc2c2cnc(N=CN(C)C)c(C#N)c21	.	.	?	14.6µM	.
CCCn1c(CN2CCN(C(=O)OCC)CC2)nc2cc([N+](=O)[O-])ccc21	.	.	.	?	.
COc1ccc2[nH]c(=O)c(CN(CC3CCCO3)S(=O)(=O)c3ccccc3)cc2c1 (configuration not stated)	.	.	?	?	.
Cc1cccc(-n2ncc3c(Nc4ccc(F)cc4)ncnc32)c1	.	.	?	?	?
CCN(C[C@H]1N[C@@](C)(C(=O)OC)[C@H]2C(=O)N(C)C(=O)[C@@H]12)S(=O)(=O)c1ccc(C)cc1	.	.	.	.	.
N#C/C(=C\c1ccc([N+](=O)[O-])o1)c1nc2ccccc2[nH]1	5.8µM	5.8µM	0.58µM	0.82µM	-101
CCOC(=O)CSC1=NC(=O)/C(=C/c2ccc(OC)cc2)S1	?	?	1.5µM	1.3µM	-86
O=[N+]([O-])c1cccnc1N1CCN(c2ccc(F)cc2)CC1	.	.	.	?	.
COc1cc(C2NCC(c3ccc(Cl)cc3Cl)c3c2[nH]c2ccccc32)cc(OC)c1OC (configuration not stated)	18µM	15µM	?	18µM	-66
CS(=O)(=O)Nc1cccc(-c2nc(Nc3ccc(F)cc3)c3ccccc3n2)c1	/	/	5.8µM	4.11µM	/
CCOP(=O)(OCC)C(Nc1cccc([N+](=O)[O-])c1)c1ccccc1 (configuration not stated)	.	.	.	.	.
OCCCNc1nc(-c2ccc(Br)cc2)nnc1-c1ccc(Cl)cc1	.	?	23.1µM	?	-56.6
O=S(=O)(NCc1nc2cccnc2n1Cc1ccccc1)c1ccc2c(c1)CCCC2	/	/	?	21µM	/
COc1cccc(-n2nnnc2SCC(=O)Nc2ccc3c(c2)OCCO3)c1	14µM	?	.	.	.
N#Cc1c(F)cccc1N1CCN(Cc2ccc3c(c2)OCO3)CC1	.	.	16µM	?	.
NC(=O)c1sc2nc(-c3ccccc3)c3c(c2c1N)CCCC3	.	.	?	16.4µM	.
O=S(=O)(c1ccc(Cl)cc1)N1CCN(c2nc(-c3cccs3)nc3ccccc23)CC1	.	.	.	?	.
SMILES	HT1080NT lethal	HT1080 IDH1KD tx	TDP1 cell CPT	DT40 TDP1 no CPT	IL-1B inflam inh
COc1ccccc1-c1noc(-c2ccc(NCc3ccco3)c([N+](=O)[O-])c2)n1	/	/	12µM	12µM	/
COC(=O)CC1C(C)(C)C(O)C2CC3=C4C=C(OC)OC(c5ccoc5)[C@]4(C)CCC3[C@@]1(C)C2=O (some centres not stated)	/	/	.	.	/
CCOC(=O)c1cnc(SCC(=O)NNC(=O)c2ccco2)nc1N	.	.	.	.	.
CCOc1ccc(N(CC(=O)Nc2ccc(C)cc2)S(=O)(=O)c2c(C)noc2C)cc1	.	.	?	.	.
COc1cccc(-c2ccc(C3=CC(=O)CC(C)(C)C3=O)cc2)c1OC	.	.	?	21µM	.
CCOC(=O)[C@H]1[C@H]2COc3cc(OC)ccc3[C@@H]2N2C(=O)CN(Cc3ccccc3)C(=O)[C@@]12C	.	.	.	.	.
Cc1ccc(Nc2c([N+](=O)[O-])ccc3c2=NC2(CCCCC2)N=3)cc1	.	.	16µM	23µM	.
Cc1cccc(CSc2nnc(CCCCCNC(=O)OC(C)(C)C)o2)c1	.	.	?	16µM	.
c1ccc(COc2cccc(CNCc3cccnc3)c2)cc1	.	.	.	?	.
Cc1ccc2cc(CN(Cc3ccc(F)cc3)Cc3nnnn3C3CCCC3)c(=O)[nH]c2c1	?	?	29.1µM	?	-61.2
CCOCCCNc1nc2c(c(=O)n(C)c(=O)n2C)n1CCCc1ccccc1	.	.	16µM	21µM	.
CC1CCCCN1S(=O)(=O)c1ccc(C(=O)N(CCCN(C)C)c2nc3cc4c(cc3s2)OCO4)cc1 (configuration not stated)	.	.	.	.	.
COc1cc(NC(=O)c2ccc(N3CC4CC(C3)c3cccc(=O)n3C4)c(NC(=O)c3ccncc3)c2)cc(OC)c1OC (configuration not stated)	.	.	.	.	?
COc1ccc(NC(=O)c2c(NC(=O)CNCc3ccco3)sc3c2CCC3)cc1	.	.	.	.	.
N=c1n(CC(=O)c2ccc(Br)s2)c2ccccc2n1Cc1ccccc1	.	.	5.2µM	4.6µM	-104
CCN(CC)CCCNC(=O)C1c2ccccc2C(=O)N(C)C1c1ccc(OC)cc1 (configuration not stated)	.	?	.	2.3µM	.
COc1ccc2cc(-c3[nH]ncc3CN3CCCCO3)ccc2c1	.	.	?	?	.
COc1ccccc1CN(C)C(=O)c1ccccc1Sc1ccccc1C#N	.	.	?	?	.
CCOC(=O)CSc1nc(=O)n2ccccc2n1	.	.	.	.	.
COc1ccc(Cc2c(-c3ccc(Cl)cc3)nc3c(C)cc(Br)cn23)c(C)c1	?	?	23µM	21µM	.
COc1cccc(/C=C2\SC(=S)N(CCCC(=O)N3CCCC3)C2=O)c1	.	.	?	21µM	-91
O=C(c1ccccc1Cl)N(Cc1ccco1)Cc1ccco1	/	/	20.6µM	14.6µM	/

Assay outcomes: PubChem, National Center for Advancing Translational Sciences (NCATS)
